Compounds without any hit were thinned out: in the full panel of roughly 83,000, 20% have a hit.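 Compound tested at a single concentration for 48 hours in 96-well plates; a percent growth value below 10 was scored as active.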 Values without a mark were called inactive. Active and inactive are the calls of the source.

The first experiment deals with RPMI-8226 leukemia. The experiment in a line: NCI-60 one-dose screen, 48 h (100 = growth as untreated, 0 = no growth, -100 = all killed). The following applies: 10 µM.
Regarding `Cc1cc2c(C)c3cc(C)c(N)cc3nc2cc1N`, the growth is 0.782% (active).
Take `CCCCCC(=O)c1ccc(OCCCN2CCN(C(=O)OCC)CC2)cc1`: the growth was 48.6%.
On the same count and under the same terms, the same measure for `COc1cc(/C=N/NC(=O)c2ccccc2Nc2ccnc(C(F)(F)F)c2)ccc1O`: 90.8%; for `Cc1ccc(CC#N)cc1C`: 134%.
For the molecule `COc1ccc(-c2nc3ncccn3c2-c2nnc(-c3ccc(F)cc3)o2)cc1`, the growth is 95.9%.
For `O=[P@@]1(c2ccccc2)O[C@H](COCc2ccccc2)[C@@H](OCc2ccccc2)[C@H](OCc2ccccc2)[C@H]1O`, the growth is 89.6%.
Same read-out and setting: the figure for `O=C1/C(=C\c2ccc(Cl)cc2)CN(C(=S)Nc2ccccc2)C/C1=C\c1ccc(Cl)cc1` is -29.8% (active); for `COc1cc(-c2cc(/C=C/C(=O)c3ccc(Cl)c(Cl)c3)[nH]n2)cc(OC)c1OC` it is -20.3% (active); for `Clc1ccc(Nc2ccnc(NCCCNc3ccnc4cc(Cl)ccc34)n2)cc1` it is -62.1% (active).
The same measure, in the same setting: the figure for `O=C1OCC2=C1C(c1ccc(Cl)c(Cl)c1)c1cc3c(cc1N2CCO)OCCO3` (stereo not drawn) is 18.7%; for `NC(=S)N=Nc1c(O)c2ccccc2c2ccccc12` it is 58.7%; for `Cc1cccc(C)c1NC(=O)c1sc2nc3c(cc2c1N)C(=O)CCC3` it is 96%.
`Nc1ccc2c(c1)C1(CCC2)NC(=O)NC1=O` (stereo not drawn): the growth was 98.4%.
With `CSc1nc(=O)n(Cc2ccc(Cl)cc2)c(=O)[nH]1`, the growth was 103%.
For `CN1CCC2(CC1)NC(=O)c1c(c3ccc(Cl)c(Cl)c3n1C)C2C#N` (stereo not drawn), the growth is 80.4%.
On the same count and under the same terms, the figure for `c1ccc2c(c1)oc1c3cccnc3ccc21` is 97.1%; for `COc1cc(Cl)cc(-c2nn(-c3cccc(NC(=O)Nc4ccc(Cl)c(Cl)c4)c3)cc2-c2ccncc2)c1` it is -4.44% (active).
Turning to `Cc1cn(C2CCCCO2)c(=O)nc1NO` (stereo not drawn), the growth was 111%.
Turning to `Cc1ccc(Nc2nnc(-c3cc(-c4ccncc4)n(-c4ccccc4)n3)s2)cc1`, the growth is 38.6%.
Consider `CCOC(=O)N/N=C\C(C)=N\NC(=O)OCC`, for which the growth is 98.8%.
Consider `COc1ccc(-c2cc(/C=C3\C(=O)Nc4ccc(Cl)cc43)[nH]n2)cc1OC`, for which the growth was 68.6%.
On the same count and under the same terms, the figure for `CNc1ccc(CSc2ccc(C)cc2)cc1` is 20.8%; for `Nc1nc(N)c2c(ccc3nccc32)[nH]1` it is 43.2%; for `O=C(O)c1ccc(Cl)cc1Nc1ccc(F)cc1` it is 88.6%.
As to `CC(C)=CCc1cc(O)cc2c1OC(C=C(C)C)C1=C2C(=O)C2=C(C1=O)S(=O)(=O)CCN2` (stereo not drawn), the growth was 51.4%.
Regarding `COc1ccc(OC)c(/C=C/c2nc(SCc3ccccc3)n(-c3ccc(Cl)cc3)n2)c1`, the growth was 42.5%.
As for `N=C(N)c1ccc(-c2ccc(-c3cccs3)s2)cc1`, the growth is -30.9% (active).
For `Nc1ccn(C2CC(O)C(CO)O2)c(=O)n1` (stereo not drawn), the growth was 112%.
Regarding `S=c1[nH]ccn1-c1c(Cl)cccc1Cl`, the growth is 89%.
Turning to `COC(=O)c1c(-c2ccccc2)csc1NC(=O)c1c(-c2ccccc2)noc1C`, the growth was 27.9%.
As for `Cc1cc(N(CCCNc2ccnc3cc(Cl)ccc23)Cc2cccs2)nc(Cl)n1`, the growth was -6.73% (active).
The same measure, in the same setting: the same measure for `NC(=O)CC1(c2ccccc2)CCCCC1`: 99.1%.
Same read-out and setting: the same measure for `c1ccc(CP(Cc2ccccc2)c2ccccc2)cc1`: 92.7%.
For `c1ccc(C(NC2CC3CCC2C3)c2ccccc2)cc1` (stereo not drawn), the growth was 96.2%.
With `CSCCCNC(=O)c1ccc2c(c1)/C(=C/c1[nH]c(C)cc1C)C(=O)N2`, the growth is 19.7%.
For `CCN1Cc2c(/C=C/c3ccccc3)nc3ccc(OC)cc3c2N(c2cccc(Cl)c2)C1`, the growth is -1.25% (active).
Regarding `O=C(Nc1nc2ccccc2s1)Nc1ccc([N+](=O)[O-])cc1Cl`, the growth is 36.9%.
On to `CC/C(=C(/c1ccc(OCCN(C)C)cc1)c1ccc(OC(=O)CCC(=O)c2c(C)[nH]c(/C=C3\N=C(c4ccc[nH]4)C=C3OC)c2C)cc1)c1ccccc1`, for which the growth is -22.3% (active).
Still for that read-out and setting: the figure for `O=C(O)C(SC(C(=O)O)c1ccccc1)c1ccccc1` (stereo not drawn) is 102%.

The test system of another experiment is OVCAR-8 ovarian. The experiment is described as above. The following applies: 10 µM.
On to `Cc1cc2c(C)c3cc(C)c(N)cc3nc2cc1N`, for which the growth is -6.68% (active).
For `CCCCCC(=O)c1ccc(OCCCN2CCN(C(=O)OCC)CC2)cc1`, the growth was 104%.
Regarding `COc1cc(/C=N/NC(=O)c2ccccc2Nc2ccnc(C(F)(F)F)c2)ccc1O`, the growth was 101%.
As for `Cc1ccc(CC#N)cc1C`, the growth was 78.3%.
In the case of `COc1ccc(-c2nc3ncccn3c2-c2nnc(-c3ccc(F)cc3)o2)cc1`, the growth is 92.4%.
Turning to `O=[P@@]1(c2ccccc2)O[C@H](COCc2ccccc2)[C@@H](OCc2ccccc2)[C@H](OCc2ccccc2)[C@H]1O`, the growth was 45%.
Consider `O=C1/C(=C\c2ccc(Cl)cc2)CN(C(=S)Nc2ccccc2)C/C1=C\c1ccc(Cl)cc1`, for which the growth was -5.17% (active).
In the case of `COc1cc(-c2cc(/C=C/C(=O)c3ccc(Cl)c(Cl)c3)[nH]n2)cc(OC)c1OC`, the growth is 77.8%.
`Clc1ccc(Nc2ccnc(NCCCNc3ccnc4cc(Cl)ccc34)n2)cc1`: the growth is -49% (active).
Take `O=C1OCC2=C1C(c1ccc(Cl)c(Cl)c1)c1cc3c(cc1N2CCO)OCCO3` (stereo not drawn): the growth was 27.7%.
Still for that read-out and setting: the same measure for `NC(=S)N=Nc1c(O)c2ccccc2c2ccccc12`: 36%; for `Cc1cccc(C)c1NC(=O)c1sc2nc3c(cc2c1N)C(=O)CCC3`: 97.9%; for `Nc1ccc2c(c1)C1(CCC2)NC(=O)NC1=O` (stereo not drawn): 100%.
As to `CSc1nc(=O)n(Cc2ccc(Cl)cc2)c(=O)[nH]1`, the growth is 98.8%.
For `CN1CCC2(CC1)NC(=O)c1c(c3ccc(Cl)c(Cl)c3n1C)C2C#N` (stereo not drawn), the growth was 80.8%.
Same read-out and setting: the same measure for `c1ccc2c(c1)oc1c3cccnc3ccc21`: 99.7%; for `COc1cc(Cl)cc(-c2nn(-c3cccc(NC(=O)Nc4ccc(Cl)c(Cl)c4)c3)cc2-c2ccncc2)c1`: 1.93% (active); for `Cc1cn(C2CCCCO2)c(=O)nc1NO` (stereo not drawn): 101%.
Same read-out and setting: the figure for `Cc1ccc(Nc2nnc(-c3cc(-c4ccncc4)n(-c4ccccc4)n3)s2)cc1` is 63.5%; for `CCOC(=O)N/N=C\C(C)=N\NC(=O)OCC` it is 99%; for `COc1ccc(-c2cc(/C=C3\C(=O)Nc4ccc(Cl)cc43)[nH]n2)cc1OC` it is 81.4%.
As to `CNc1ccc(CSc2ccc(C)cc2)cc1`, the growth is 91.1%.
With `Nc1nc(N)c2c(ccc3nccc32)[nH]1`, the growth is 26.2%.
Same read-out and setting: the figure for `O=C(O)c1ccc(Cl)cc1Nc1ccc(F)cc1` is 74.1%; for `CC(C)=CCc1cc(O)cc2c1OC(C=C(C)C)C1=C2C(=O)C2=C(C1=O)S(=O)(=O)CCN2` (stereo not drawn) it is 10.8%; for `COc1ccc(OC)c(/C=C/c2nc(SCc3ccccc3)n(-c3ccc(Cl)cc3)n2)c1` it is 83.6%.
As for `N=C(N)c1ccc(-c2ccc(-c3cccs3)s2)cc1`, the growth was -14% (active).
Same read-out and setting: the figure for `Nc1ccn(C2CC(O)C(CO)O2)c(=O)n1` (stereo not drawn) is 106%.
The same measure, in the same setting: the same measure for `S=c1[nH]ccn1-c1c(Cl)cccc1Cl`: 103%; for `COC(=O)c1c(-c2ccccc2)csc1NC(=O)c1c(-c2ccccc2)noc1C`: 25.6%; for `Cc1cc(N(CCCNc2ccnc3cc(Cl)ccc23)Cc2cccs2)nc(Cl)n1`: 44.7%.
As for `NC(=O)CC1(c2ccccc2)CCCCC1`, the growth was 107%.
As for `c1ccc(CP(Cc2ccccc2)c2ccccc2)cc1`, the growth is 94.8%.
For `c1ccc(C(NC2CC3CCC2C3)c2ccccc2)cc1` (stereo not drawn), the growth is 105%.
Turning to `CSCCCNC(=O)c1ccc2c(c1)/C(=C/c1[nH]c(C)cc1C)C(=O)N2`, the growth is 32.6%.
Take `CCN1Cc2c(/C=C/c3ccccc3)nc3ccc(OC)cc3c2N(c2cccc(Cl)c2)C1`: the growth is 89.4%.
Turning to `O=C(Nc1nc2ccccc2s1)Nc1ccc([N+](=O)[O-])cc1Cl`, the growth was -26.4% (active).
Consider `CC/C(=C(/c1ccc(OCCN(C)C)cc1)c1ccc(OC(=O)CCC(=O)c2c(C)[nH]c(/C=C3\N=C(c4ccc[nH]4)C=C3OC)c2C)cc1)c1ccccc1`, for which the growth is 22.8%.
Regarding `O=C(O)C(SC(C(=O)O)c1ccccc1)c1ccccc1` (stereo not drawn), the growth is 110%.

Source of the values: PubChem BioAssay (NCI).
